Source: PubChem (Broad Institute)
TRPM1 prom inh – MITF TRPM1 promoter inhibition in SK-MEL-5 cells | 0.83% of 330,000 active | SK-MEL-5 TRPM1 promoter luciferase, 24 h | inhibition, % at 12.5 µM | AID 488899;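 active means mean inhibition across replicates of 60% or more, whatever share of single replicates reaches that level; inconclusive means some that reach 60%, reason not given; inactive means mean inhibition across replicates below 60%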
PAX8 reporter – PAX8 transcriptional activity inhibition; RMG-I TPO-luciferase reporter, SteadyGlo, 24 h; inhibition, % at 12.6 µM; 1.2% of 360,000 active;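 active means mean replicate inhibition at least 60% with every replicate also reaching 60%; inconclusive means only one of the two criteria is met; inactive means mean below 60% and not all replicates reaching 60%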;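 further: luciferase light reporting Pax8 driven TPO promoter activity; plate controls were median of neutral control wells for no effect and mitoxantrone controls for full effect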
LGR2 antag – Drosophila LGR2 receptor signaling inhibition. HEK293 LGR2, CRE-luciferase, bursicon-stimulated, 4 h. inhibition, % at 9.99 µM. 0.35% of 380,000 active. AID 720647;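 active means drop in luminescence signal, shown as inhibition above about 50% in the replicate tests, limit read from the data, passing the limit was not always enough; inconclusive means probably only some replicates passing the limit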;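 further: agonist challenge used bursicon conditioned medium at about half maximal strength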
LMP1 NFkB inh – Epstein-Barr LMP1 NF-kappaB reporter inhibition. LMP1-induced NF-kappaB luciferase reporter cells, luminescence. inhibition, % at 12.5 µM. 0.69% of 350,000 active. AID 504558; in the data active means inhibition above about 41%; inconclusive means no clear call, values can overlap the other calls;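 further: 0% = neutral control wells and 100% = reference inhibitor control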
EWS-Fli inh – inhibitors of EWS/Fli oncoprotein transcriptional activity; A673 NR0B1-luciferase reporter, viability-normalised; inhibition, % at 12.6 µM; 0.67% of 350,000 active;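 active means mean inhibition of at least 50% after viability correction, with every replicate also passing that limit; inconclusive means mean reaches 50% but only one of two replicates passes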;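 further: firefly luciferase signal divided by Alamar Blue viability fluorescence both relative to DMSO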
Shn3 3UTR inh – reduces Shn3 3'UTR luciferase signal in osteoblasts. AID 588674. 0.52% of 360,000 active. inhibition, % at 12.5 µM. Clone20 osteoblast Shn3 3'UTR firefly luciferase, 24 h;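 active means mean inhibition of at least 75% with every replicate also reaching 75%; inconclusive means mean inhibition at least 75% but some replicate below; inactive means mean inhibition below 75%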;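 further: 0% = median of neutral control wells and 100% = pilot-screen positive control compound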
* marks the source's active call; other numbers are inactive results; ? = inconclusive; . = not tested or not shown; ! = repeats disagree. A selection: hits, their analogues and other compounds. The true share with any hit is near 2.2%.

SMILES	TRPM1 prom inh	PAX8 reporter	LGR2 antag	LMP1 NFkB inh	EWS-Fli inh	Shn3 3UTR inh
Cc1nc([N+](=O)[O-])c(SCC(N)=O)n1Cc1ccccc1	6	6	6	-3	8	-7
CCc1ccc(CN(C)C(=O)c2cc(COc3cccc4cnccc34)on2)cc1	21	35	-11	34	.	86*
C[C@@H]1CN([C@@H](C)CO)S(=O)(=O)c2ccc(C#CC3CC3)cc2O[C@H]1CN(C)C(=O)Nc1cc(F)ccc1F	.	.	8	.	16	.
COc1cccc(S(=O)(=O)Nc2ccc3c(c2)[C@@H]2C[C@H](CC(=O)NCc4ccccc4F)O[C@H](CO)[C@@H]2O3)c1	.	-14	-4	.	4	.
Cc1nn(Cc2c(Cl)cccc2Cl)c(C)c1NC(=O)c1cn(-c2ccccc2)nc1-c1ccccc1	87*	.	.	-87	.	88*
COc1ccc(C(=O)N=c2nc3ccccn3s2)cc1	54	19	.	64*	.	44
O=C(N/N=C/c1cc(Br)ccc1O)C(=O)Nc1ccccc1OC(F)(F)C(F)F	66*	.	24	30	.	85*
O=C1/C(=C\c2cccnc2)SC(=S)N1C1CCS(=O)(=O)C1 (stereo unspecified)	53	.	55*	19	0	-11
COc1ccc(NC(=O)N(C)C[C@@H]2Oc3c(NC(=O)Nc4ccc(C(F)(F)F)cc4)cccc3C(=O)N([C@H](C)CO)C[C@@H]2C)cc1	.	.	6	.	1	.
CNC(=O)C[C@H]1CC[C@@H]2[C@H](COc3ccc(NC(=O)Nc4cc(C)cc(C)c4)cc3C(=O)N2C)O1	.	-15	-10	.	1	.
O=C(C[C@H]1CC[C@@H]2[C@H](COC[C@H](O)CN2S(=O)(=O)c2cccc(F)c2)O1)Nc1ccc(-c2ccccc2)cc1	.	116*	10	.	2	.
Cc1nc2c(-c3ccc(F)cc3)cnn2c(N)c1-c1ccccc1	-1	-22	64*	15	32	-4
C=C1CCC[C@]2(C)C[C@H]3OC(=O)C(CN4CC(C)OC(C)C4)[C@H]3C[C@@H]12 (stereo partly specified)	20	47	-13	3	8	-64
O=C(O)C1CCCN1c1nc(-c2ccc(Cl)c(Cl)c2)cc(C(F)(F)F)n1 (stereo unspecified)	.	77*	-8	37	8	5
COc1ccc2c3c([nH]c2c1)[C@@H](CO)N(Cc1nccs1)CC31CCN(Cc2cncnc2)CC1	.	.	0	.	-4	.
COc1ccc(/C=N/NC(=O)C(=O)N2CCCCCC2)cc1	7	-11	-38	12	3	8
COc1ccc(-c2cn3ccccc3n2)cc1OC	-31	.	.	-6	.	-62
C[C@H]1CCCCO[C@@H](CN(C)C(=O)Nc2ccc(C(F)(F)F)cc2)[C@@H](C)CN([C@@H](C)CO)C(=O)c2cc(NS(=O)(=O)c3cn(C)cn3)ccc2O1	.	91*	-2	.	28	.
Cc1ccc(S(=O)(=O)N(C)C[C@H]2Oc3c(cccc3N(C)C)C(=O)N([C@H](C)CO)C[C@@H]2C)cc1	.	-4	-11	.	8	.
CO[C@H]1CN(C)C(=O)c2cc(NC(=O)Nc3ccccc3)ccc2OC[C@@H](C)N(C(=O)Nc2c(C)noc2C)C[C@H]1C	.	3	-13	.	-3	.
COC(=O)Cn1c(O)c(N=NC(=O)CNC(=O)c2ccc3c(c2)OCCO3)c2ccccc21	-7	10	7	-6	.	9
COC(=O)c1ccsc1NC(=O)CCS(=O)(=O)c1ccccc1	4	84*	6	-7	.	6
Cc1cc(NN=Cc2ccccn2)nc2ccccc12	.	41	-9	.	-5	.
COCC(=O)Nc1ccc2c(c1)[C@H]1C[C@@H](CC(=O)NCc3ccc(-c4ccccc4)cc3)O[C@@H](CO)[C@H]1O2	.	18	3	.	5	.
C[C@H]1CN([C@@H](C)CO)S(=O)(=O)c2ccc(-c3ccccc3)cc2O[C@@H]1CN(C)Cc1cccnc1	.	20	-1	.	2	.
SMILES	TRPM1 prom inh	PAX8 reporter	LGR2 antag	LMP1 NFkB inh	EWS-Fli inh	Shn3 3UTR inh
CC(C)Cn1c(N)c(C(=O)COC(=O)CC23CC4CC(CC(C4)C2)C3)c(=O)n(C)c1=O	42	.	.	13	.	87*
C[C@H](O)C#Cc1cnc2c(c1)C(=O)N([C@H](C)CO)C[C@H](C)[C@@H](CN(C)C(=O)c1ccc(F)cc1)O2	.	.	8	.	10	.
COc1ccc(NC(=O)Nc2ccc3c(c2)C(=O)N([C@@H](C)CO)C[C@H](C)[C@@H](CN(C)Cc2ccccc2)O3)cc1	.	-4	-24	.	2	.
Cc1noc(C)c1S(=O)(=O)Nc1ccc2c(c1)C(=O)N([C@H](C)CO)C[C@@H](C)[C@@H](CN(C)S(=O)(=O)c1ccc(Cl)cc1)OCCCC[C@H](C)O2	.	70*	-14	.	-4	.
C[C@@H]1CCCCO[C@@H](CN(C)Cc2ccc(Cl)c(Cl)c2)[C@H](C)CN([C@H](C)CO)C(=O)c2cc(NS(=O)(=O)c3ccc(F)cc3)ccc2O1	.	85*	16	.	27	.
Cn1nc(-c2ccc(N3CCOCC3)c(NS(=O)(=O)c3ccccc3)c2)c2ccccc2c1=O	7	.	37	61*	9	-6
CC(=NNC(=S)N1CCN(c2ccccn2)CC1)c1nccs1	.	.	.	74*	.	85*
Cc1ccc(C(=O)OCn2ncc(Cl)c(Cl)c2=O)cc1	105*	.	.	89*	.	91*
C[C@@H]1CN([C@@H](C)CO)C(=O)Cc2cc(NC(=O)Nc3ccc4c(c3)OCO4)ccc2O[C@@H]1CN(C)Cc1ccc(C(=O)Nc2ccccc2N)cc1	.	9	-18	.	25	.
C[C@@H]1CCCCO[C@H](CN(C)Cc2ccc(C(F)(F)F)cc2)[C@@H](C)CN([C@H](C)CO)C(=O)c2cc(NS(=O)(=O)c3ccc(F)cc3)ccc2O1	.	-3	1	.	-9	.
CCOc1ccc(Cl)cc1C1=CC(=O)C[C@H](c2ccc(OC)cc2)C1	19	22	13	18	60*	11
CC(/C=C1\SC(=S)N(CCC(=O)Nc2ccc(O)cc2)C1=O)=C\c1ccccc1	8	74*	-12	-3	3	-4
CN(C)CC(=O)Nc1ccc2c(c1)[C@@H]1C[C@@H](CC(=O)NC3CCCCC3)O[C@@H](CO)[C@@H]1O2	.	-13	-9	.	4	.
CCc1ccc(-c2nc(CSCC(=O)N3CCN(c4ncccn4)CC3)c(C)o2)cc1	30	20	4	8	82*	20
Cc1ccc(S(=O)(=O)c2ccc(C)cc2)cc1	-9	.	4	-14	-9	1
Cc1ccc(NC(=S)N(CCCN2CCOCC2)Cc2ccccn2)cc1	-2	110*	-2	-8	3	3
Cc1nc2sc(C(c3ccco3)N3CCN(C(c4ccccc4)c4ccccc4)CC3)c(O)n2n1 (stereo unspecified)	.	88*	-11	8	-3	10
O=C(C[C@H]1CC[C@@H]2[C@H](COC[C@H](O)CN2Cc2ccc(Oc3ccccc3)cc2)O1)N1CCc2ccccc2C1	.	28	.	.	43	.
